Reference: PubChem BioAssay
Activity calls are given as the source filed them. Unless noted, the rule behind the calls is not given here.

Assays:
[1] = HepG2 liver cancer cell viability effects, profiling panel, resazurin fluorescence, 24 h, PK04 Diversity Set (AID 1172); details: higher = more signal; note: test concentration not given here
[2] = basal S. cerevisiae growth modulation, no modifier, primary screen, OD600, strain BY4716, 24 h, basal condition (AID 1173); details: OD600, 24 h, higher = more signal, called active from +8 up or from −8 down
[3] = MM1S myeloma cell viability, profiling panel, resazurin fluorescence, basal, 24 h, PK04 Diversity Set (AID 1174); details: higher = more signal, called active from +8 up or from −8 down;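 note: MM1S multiple myeloma cell line; test concentration not given here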
[4] = target: Dihydroorotate dehydrogenase (quinone), mitochondrial (Plasmodium falciparum (isolate 3D7)) (UniProt Q08210); test: PfDHODH enzyme inhibitors, primary screen, biochemical, C-terminal His tag, absorbance 600 nm (AID 1175); details: DCIP absorbance 600 nm, higher = more signal, called active from +8 up or from −8 down;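 note: recombinant parasite enzyme with a five histidine tag at its C terminus; test concentration not given here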
[5] = P. aeruginosa biofilm formation inhibitors, primary screen, strain PAO1, LB-PBS medium, absorbance 600 nm (AID 1176); note: test concentration not given here; details: P. aeruginosa PAO1 growth/biofilm, A600, 12 h; higher = more signal
[6] = S. cerevisiae RM11-1a growth modifiers, primary screen, strain RM11-1a, OD600, basal, 24 h (AID 1177); details: OD600, 24 h, higher = more signal, called active from +8 up or from −8 down;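 note: cultures grown under basal conditions with no added stressor; test concentration not given here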
[7] = E. coli acrAB mutant growth effects, primary screen, E. coli filamentation inducers, strain DRC39, OD650, 24 h (AID 1178); details: higher = more signal, called active from +8 up or from −8 down;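 note: growth measured as culture turbidity by optical density at 650 nm; test concentration not given here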
[8] = E. coli acrAB mutant growth effects, primary screen, E. coli filamentation inducers, strain DRC39, OD650, 48 h (AID 1179);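 note: screen aims at cell division blockers that make cells filament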; details: E. coli DRC39 delta-acrAB growth, higher = more signal, called active from +8 up or from −8 down
[9] = RPMI8226 myeloma cell viability, profiling panel, resazurin fluorescence, basal, 24 h, PK04 Diversity Set (AID 1180); details: higher = more signal;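 note: RPMI8826 multiple myeloma cell line at 5000 cells per well; test concentration not given here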
[10] = target: E3 ubiquitin-protein ligase XIAP (Homo sapiens) (UniProt P98170); test: XIAP binders, primary screen, biophysical, small-molecule microarray, fluorescence 635 nm (AID 1181); details: small-molecule microarray binding, higher = more signal;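 note: score merges 667 nm emission and signal to noise over triplicate slides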
E3 ubiquitin-protein ligase XIAP (Homo sapiens), sequence (P98170 whole entry, looked up): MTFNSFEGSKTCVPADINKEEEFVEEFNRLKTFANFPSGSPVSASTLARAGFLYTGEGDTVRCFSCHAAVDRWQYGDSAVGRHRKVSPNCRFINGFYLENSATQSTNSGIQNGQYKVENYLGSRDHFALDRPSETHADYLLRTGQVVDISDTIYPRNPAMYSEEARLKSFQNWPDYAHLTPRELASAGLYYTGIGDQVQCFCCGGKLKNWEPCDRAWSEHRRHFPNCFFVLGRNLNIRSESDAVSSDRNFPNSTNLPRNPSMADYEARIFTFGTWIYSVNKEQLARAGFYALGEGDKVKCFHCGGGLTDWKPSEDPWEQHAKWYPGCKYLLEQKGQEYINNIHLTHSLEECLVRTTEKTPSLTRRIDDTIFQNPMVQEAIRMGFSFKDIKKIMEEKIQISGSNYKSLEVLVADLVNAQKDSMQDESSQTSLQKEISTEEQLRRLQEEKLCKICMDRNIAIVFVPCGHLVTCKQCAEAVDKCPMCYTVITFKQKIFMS

Dihydroorotate dehydrogenase (quinone), mitochondrial (Plasmodium falciparum (isolate 3D7)), sequence (Q08210 whole entry, looked up): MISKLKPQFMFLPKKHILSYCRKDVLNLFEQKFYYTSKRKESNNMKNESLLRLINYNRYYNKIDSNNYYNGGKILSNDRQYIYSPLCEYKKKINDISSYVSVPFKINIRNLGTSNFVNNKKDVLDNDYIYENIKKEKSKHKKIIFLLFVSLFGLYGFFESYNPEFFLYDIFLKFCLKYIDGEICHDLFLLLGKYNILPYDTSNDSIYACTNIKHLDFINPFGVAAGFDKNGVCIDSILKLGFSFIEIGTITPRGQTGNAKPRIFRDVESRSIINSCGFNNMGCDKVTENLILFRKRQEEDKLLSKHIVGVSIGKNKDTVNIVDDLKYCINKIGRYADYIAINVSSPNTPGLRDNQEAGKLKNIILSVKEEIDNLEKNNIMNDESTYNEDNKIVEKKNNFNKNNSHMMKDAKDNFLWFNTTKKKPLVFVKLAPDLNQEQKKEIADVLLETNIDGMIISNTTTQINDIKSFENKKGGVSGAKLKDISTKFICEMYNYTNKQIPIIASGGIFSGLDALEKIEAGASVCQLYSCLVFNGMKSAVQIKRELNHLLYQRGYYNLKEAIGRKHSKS

| Compound | z-score [1] | z-score [2] | z-score [3] | composite z-score [4] | z-score [5] | z-score [6] | z-score [7] | z-score [8] | z-score [9] | composite z-score [10] |
| --- | --- | --- | --- | --- | --- | --- | --- | --- | --- | --- |
| CO[C@H]1COC(=O)CCC[C@H](C)[C@@H](OC)COC(=O)CC=C[C@@H]1C | 0.367 | -0.721 (inactive) | -1.18 (inactive) | -1.58 (inactive) | -0.339 (inactive) | -1.02 (inactive) | 0.42 (inactive) | 0.0526 (inactive) | 1.07 | 0.0029 |
| CCC1=NOC(CCC2CC(OC(=O)NCc3cccc4c3OCO4)CC3(CCCC(COC(=O)NCCc4ccc(Cl)cc4)O3)O2)C1 (stereo not given) | 0.22 | 0.519 (inactive) | -0.0555 (inactive) | -0.362 (inactive) | 0.52 (inactive) | 0.0088 (inactive) | 0.137 (inactive) | 0.377 (inactive) | 0.73 | -0.0476 |
| COc1cccc([C@H]2Oc3ccc(OC)cc3C(=NOCC[C@@H]3C=C[C@H](OC(C)=O)[C@@H](COC(C)=O)O3)[C@@H]2O)c1 | -0.76 | 0.813 (inactive) | -0.698 (inactive) | 0.472 (inactive) | 0.0767 (inactive) | 0.614 (inactive) | 0.688 (inactive) | -0.53 (inactive) | -0.583 | 0.0123 |
| CC(=O)OC[C@H]1O[C@H](CC=NOC[C@@H](O)[C@H]2O[C@@H]3OC(C)(C)O[C@@H]3[C@H]2O)C=C[C@@H]1OC(C)=O | 0.287 | 0.933 (inactive) | -1.15 (inactive) | 0.189 (inactive) | -0.124 (inactive) | 1.08 (inactive) | 0.644 (inactive) | -0.717 (inactive) | -0.754 | 0.013 |
| CCN1C(C)=C(C(=O)OC)[C@@H](c2ccccc2)N2C(=O)[C@](O)(C(=O)OC)CC(C(C)=O)=C12 | -0.0348 | -1.38 (inactive) | 0.136 (inactive) | -1.27 (inactive) | -0.242 (inactive) | -0.695 (inactive) | 0.538 (inactive) | 0.866 (inactive) | -0.11 | 0.0264 |
| CON=C[C@@H](OC)[C@H](C)C=CCC(=O)OC | 0.0392 | -0.117 (inactive) | 0.293 (inactive) | -0.241 (inactive) | 0.0738 (inactive) | -0.557 (inactive) | -0.311 (inactive) | -2.25 (inactive) | -0.274 | -0.162 |
| CC(CCC(=O)OC[C@H]1O[C@H](C#Cc2ccccc2)C=C[C@@H]1Oc1ccc(C)cc1)=NOC[C@@H](C)[C@H](OCc1ccccc1)C(C)C | 0.38 | 0.513 (inactive) | 0.258 (inactive) | 0.615 (inactive) | -0.503 (inactive) | -0.222 (inactive) | 0.0786 (inactive) | -0.931 (inactive) | 0.306 | -0.227 |
| CC(=O)OC[C@H]1O[C@H](CCON=C(C)C)C=C[C@@H]1OC(C)=O | -0.97 | 0.421 (inactive) | -0.54 (inactive) | -0.0136 (inactive) | 0.265 (inactive) | 0.404 (inactive) | 0.795 (inactive) | -0.844 (inactive) | -0.0326 | -0.102 |
| COc1ccc(COC(=O)NN=C2C[C@@H](O)[C@@H](O)[C@@H]3[C@@H]4C(=O)N(C(C)(C)C)C(=O)[C@@H]4CC[C@@H]23)cc1 | -0.216 | -0.719 (inactive) | -0.181 (inactive) | -0.761 (inactive) | -0.225 (inactive) | -1.06 (inactive) | 0.237 (inactive) | 0.255 (inactive) | 0.156 | -0.252 |
| CCO[C@H](c1cc(OC)cc([N+](=O)[O-])c1OC)[C@H](C)[C@@H](OC)[C@H](C)C=CCC(=O)OC | -0.467 | -0.435 (inactive) | 0.149 (inactive) | 0.189 (inactive) | -0.303 (inactive) | -0.147 (inactive) | -0.508 (inactive) | -0.17 (inactive) | 0.0951 | 0.1 |
| CO[C@H]1COC(=O)CCC[C@H](C)[C@H](OC)COC(=O)CC=C[C@@H]1C | 0.631 | -2.21 (inactive) | 0.364 (inactive) | -1.04 (inactive) | -0.692 (inactive) | -1.93 (inactive) | 0.115 (inactive) | 0.757 (inactive) | 0.541 | 0.0593 |
| O=C1[C@H]2[C@H]3[C@H](O)[C@H](O)CC(=NO[C@@H]4O[C@H](CO)[C@@H](O)[C@H](O)[C@H]4O)[C@H]3CC[C@H]2C(=O)N1c1ccc(F)cc1F | 0.487 | 0.191 (inactive) | -0.141 (inactive) | -1.08 (inactive) | -0.377 (inactive) | -0.638 (inactive) | 0.166 (inactive) | -0.196 (inactive) | 0.371 | 0.394 |
| C[C@]12CCC3c4ccc(OCC5CO5)cc4CCC3C1CC[C@@H]2O (stereo not given in full) | 0.689 | -3.59 (inactive) | 0.383 (inactive) | -0.187 (inactive) | 0.52 (inactive) | 1.27 (inactive) | -0.424 (inactive) | -0.431 (inactive) | 1.68 | -0.148 |
| CCCNC(=O)OC[C@H]1O[C@H](CCON=C2c3cc(OC)ccc3O[C@H](c3cccc(OC)c3)[C@H]2O)C=C[C@@H]1Oc1ccc(OC)cc1 | -0.286 | 0.668 (inactive) | -0.801 (inactive) | 0.159 (inactive) | 0.724 (inactive) | 0.391 (inactive) | 0.885 (inactive) | -0.034 (inactive) | -0.384 | 0.02 |
| CCCNC(=O)OC[C@H]1O[C@H](CCON=C2C[C@@H](O)[C@@H](O)[C@@H]3[C@@H]4C(=O)N(CC)C(=O)[C@@H]4CC[C@@H]23)C=C[C@@H]1Oc1ccc(OC)cc1 | -0.57 | 0.0913 (inactive) | -0.791 (inactive) | -0.384 (inactive) | 0.429 (inactive) | -0.32 (inactive) | 0.74 (inactive) | 0.658 (inactive) | -1.02 | -0.281 |
| CCN1C(=O)[C@H]2[C@H]3[C@H](O)[C@H](O)CC(=NO[C@@H]4O[C@H](CO)[C@@H](O)[C@H](O)[C@H]4O)[C@H]3CC[C@H]2C1=O | -0.171 | -0.305 (inactive) | 0.298 (inactive) | -0.707 (inactive) | 0.519 (inactive) | -0.782 (inactive) | -0.18 (inactive) | -0.446 (inactive) | 0.064 | -0.11 |
| COC(=O)[C@H](C)NC(=O)CCC1CC(OC(=O)NCc2cccc3ccccc23)CC2(CCCC(COC(=O)NCCOc3ccccc3)O2)O1 (stereo not given in full) | 0.311 | -0.689 (inactive) | 0.875 (inactive) | -0.989 (inactive) | -0.458 (inactive) | 0.149 (inactive) | 0.008 (inactive) | -0.693 (inactive) | 0.564 | -0.275 |
| CC(C)[C@@H](OCc1ccccc1)[C@H](C)C=NO[C@@H](C)c1cn([C@H](CO)Cc2ccccc2)nn1 | -1.07 | -2.35 (inactive) | -0.883 (inactive) | -0.984 (inactive) | 0.241 (inactive) | -0.0022 (inactive) | 0.805 (inactive) | 0.633 (inactive) | -1.63 | 0.0374 |
| O=C1CCCC=C1C(O)c1ccc([N+](=O)[O-])cc1 (stereo not given) | -0.426 | -0.851 (inactive) | -0.57 (inactive) | -0.42 (inactive) | -0.47 (inactive) | -0.66 (inactive) | 0.47 (inactive) | 0.4 (inactive) | -0.865 | -0.0019 |
| CCOC(=O)CCN1C(=O)[C@H]2[C@H]3[C@H](O)[C@H](O)CC(=NNC(=O)OCC)[C@H]3CC[C@H]2C1=O | -0.207 | -1.01 (inactive) | 0.137 (inactive) | 0.519 (inactive) | 0.614 (inactive) | 0.235 (inactive) | -0.216 (inactive) | -0.318 (inactive) | -0.0651 | 0.106 |
| CCOC(=O)NN=C1C[C@@H](O)[C@@H](O)[C@@H]2[C@@H]3C(=O)N(CC)C(=O)[C@@H]3CC[C@H]12 | -0.635 | 0.467 (inactive) | -2.97 (inactive) | 0.463 (inactive) | 0.0578 (inactive) | 0.355 (inactive) | 0.334 (inactive) | 0.388 (inactive) | -1.04 | 0.0119 |
| CC(CCN1CCCCc2nc(C)c(C)cc21)=NO[C@H](C)c1cn([C@@H]2COC[C@H]2O)nn1 | 0.404 | 1.62 (inactive) | -1.64 (inactive) | -0.21 (inactive) | -0.561 (inactive) | 0.811 (inactive) | 0.715 (inactive) | 0.821 (inactive) | -0.256 | 0.256 |
| O=C1C=C[C@@H](O)[C@@H]2[C@@H]3C(=O)N(c4cccc(Oc5ccccc5)c4)C(=O)[C@@H]3CC[C@@H]12 | -0.553 | -1.82 (inactive) | -0.136 (inactive) | -2.96 (inactive) | 0.188 (inactive) | -0.518 (inactive) | 0.318 (inactive) | -1.71 (inactive) | 0.088 | 0.242 |
| O=C1C2=CC[C@H]3C(=O)N(Cc4ccccc4)C(=O)[C@H]3[C@H]2[C@H](O)[C@@H]2O[C@H]12 | 0.35 | -2.16 (inactive) | -5.73 (inactive) | -1.59 (inactive) | 0.0821 (inactive) | -1.22 (inactive) | -0.416 (inactive) | -0.425 (inactive) | -3.38 | 0.0006 |
| O=C1[C@H]2[C@H]3[C@H](O)[C@H](O)CC(=NOCc4ccccc4)[C@@H]3CC[C@H]2C(=O)N1c1cccc(Oc2ccccc2)c1 | 0.363 | 0.204 (inactive) | -0.857 (inactive) | -0.0818 (inactive) | 0.741 (inactive) | 0.056 (inactive) | 0.796 (inactive) | 1.4 (inactive) | 0.173 | -0.15 |
| O=C1C[C@@H](O)[C@@H](O)[C@@H]2[C@@H]3C(=O)N(c4ccc(F)cc4F)C(=O)[C@@H]3CC[C@H]12 | -0.635 | 0.021 (inactive) | -0.175 (inactive) | -0.0528 (inactive) | 0.471 (inactive) | -0.304 (inactive) | -0.297 (inactive) | -1.31 (inactive) | -0.413 | -0.214 |
| O=C1CCCC=C1C(O)COCc1ccccc1 (stereo not given) | -0.178 | -0.971 (inactive) | -0.155 (inactive) | 0.438 (inactive) | 0.402 (inactive) | 0.902 (inactive) | -0.227 (inactive) | -0.477 (inactive) | 0.13 | -0.02 |
